Data as given in ChEMBL document CHEMBL3988442, “University of Dundee, Small-Polar-MMV Screening Library” (2021).
In all, about 48,000 compounds went through this assay and about 13,000 (27%) showed an effect of 50% or more. The list shows a part of the results.

These compounds were tested on Wolbachia pipientis (assay: Anti-Wolbachia Cell-Based Screen). Settings: 5 µM.
Format: functional
Parameters: scale not given: in the data most compounds retested in dose-response had high values
With `O=C(O)C(F)(F)F.O=C(c1ccccc1)N1C[C@@H]2CCCO[C@@H]2[C@H](N2CCOCC2)C1` the “Percent Effect” value was -6.046%. With `Cc1nc2cc(F)cc(C(=O)N3CCN(CCO)CC3)c2nc1C` the “Percent Effect” value was -10.5%. `N[C@H]1CC[C@@H](CN2CCCn3nc(CNC(=O)C4CCC4)cc3C2)CC1` was tested, and the “Percent Effect” value was 11.2%. With `CCn1cc(NC(=O)NCc2ccc(CO)c(F)c2)cn1` the “Percent Effect” value was 112.4%. `CC(C)Nc1nc2c(c(N(C)C)n1)CCN(Cc1nccn1C)CC2.O=C(O)C(F)(F)F` was tested, and the “Percent Effect” value was -14.43%. In the case of `Cc1csc(NC(=O)CN2CCc3nn(C)c(=O)cc3C2)n1`, the “Percent Effect” value is reported as -32.21%. With `O=S(=O)(Nc1nccs1)c1cc(Cl)cc2c1OCC2` the “Percent Effect” value was -24.06%. For `O=C(CN1CCN(c2nccs2)CC1)Nc1cccnc1`, the “Percent Effect” value was 105.2%. For `N#CC1(NC(=O)c2nccc3ccccc23)CCC1`, the “Percent Effect” value was 2.644%. For `CN(C)c1ccc(CNc2cncc(-n3cccn3)n2)cc1`, the “Percent Effect” value was 6.951%. In the case of `CCc1nc(C)c([C@H]2CN(C)C[C@@H]2C(=O)Nc2ccccc2F)[nH]1`, the “Percent Effect” value is reported as -8.421%. `CC(C)N(CCO)C(=O)C1CCC(=O)N(CCc2cccc(F)c2)C1` (stereo unspecified) was tested, and the “Percent Effect” value was 8.608%. `CC(C)NC(=O)c1nc(Cn2c(C(F)(F)F)nc3ccccc32)no1` was tested, and the “Percent Effect” value was 97.59%. In the case of `Cc1ccnc(Cn2cc(-c3cccc(C(C)N(C)C)c3)nn2)c1` (stereo unspecified), the “Percent Effect” value is reported as 12.93%. For `Cc1nn(C)cc1-c1ccnc(N(C)Cc2ccc(F)cc2)n1`, the “Percent Effect” value was 21.27%. With `CC(C)N1CCO[C@H]2CN(C(=O)c3ccoc3)C[C@H]21.O=C(O)C(F)(F)F` the “Percent Effect” value was -10.4%. For `Cc1nc(C)n(CC2CCCN(CCCS(=O)(=O)N(C)C)C2)n1` (stereo unspecified), the “Percent Effect” value was -11.1%. For `CCC(C)NC(=O)NCCCn1nc2ccccn2c1=O` (stereo unspecified), the “Percent Effect” value was -2.078%. With `CC(C)N1C[C@@H](CO)[C@H](c2ccccc2)S1(=O)=O` the “Percent Effect” value was 103.9%. With `Cc1cc(C)n(C2CCCN(C(=O)CCNc3ncccn3)C2)n1` (stereo unspecified) the “Percent Effect” value was 114.6%. For `CN(C)Cc1ccnc(C2CCCN2Cc2cccc(F)c2F)n1` (stereo unspecified), the “Percent Effect” value was 111%. `CCc1nc(CN2CCCC(Cn3nc(C)nc3C)C2)no1` (stereo unspecified) was tested, and the “Percent Effect” value was 81.07%. With `CC(=O)N1CCC2(CC1)c1ncc(-c3ccccc3)n1CCN2C(C)=O` the “Percent Effect” value was 23.35%. For `CCn1cc(CN2CCCC(CO)(CCc3ccccc3)C2)c(C)n1` (stereo unspecified), the “Percent Effect” value was -0.5849%. For `O=C(O)Cn1nc(C2CC2)c2c(-c3ccc(F)cc3)ccnc21`, the “Percent Effect” value was 106.5%. `CC(C)(C)OC(=O)N1CCCCC(NC(=O)CCc2cccnc2)C1` (stereo unspecified) was tested, and the “Percent Effect” value was 15.24%. In the case of `CC(C)c1cc(NC(CO)CO)n2nccc2n1`, the “Percent Effect” value is reported as 17.2%. With `CCN(Cc1cc(Cl)ccc1OC)Cc1ncnn1CC` the “Percent Effect” value was 0.2011%. `Cc1nn(C)c(N2CCOCC2)c1CNCc1ccc(CO)c(F)c1` was tested, and the “Percent Effect” value was 138%. `CC(C1CC1)N(CC(=O)NC(=O)NC1CC1)C1CC1` (stereo unspecified) was tested, and the “Percent Effect” value was -6.692%. With `CN1CCN(Cc2cccnc2)C(=O)C12CCN(CC1CCOC1)CC2.O=C(O)C(F)(F)F.O=C(O)C(F)(F)F.O=C(O)C(F)(F)F` (stereo unspecified) the “Percent Effect” value was -19.27%. In the case of `Cc1cc(NC(=O)N2CCN(C)CC2C)n(C)n1` (stereo unspecified), the “Percent Effect” value is reported as -19.14%. `COc1c(F)cc(CN2CCC3(CC2)CN(C)C(=O)O3)cc1Cl` was tested, and the “Percent Effect” value was -3.055%. For `CC(=O)N1CCC(CSCc2ccco2)CC1`, the “Percent Effect” value was -2.113%. In the case of `Cc1cnc(CNC(=O)[C@@]23CCO[C@@H]2CCN(C2CCCC2)C3)cn1.O=C(O)C(F)(F)F`, the “Percent Effect” value is reported as 116.3%. With `c1cncc(NCCCNC2CCSC2)c1` (stereo unspecified) the “Percent Effect” value was 8.573%. `O=C(CN1C(=O)c2ccccc2C1=O)N1CCOC2(CCOCC2)C1` was tested, and the “Percent Effect” value was -3.799%. In the case of `CNC(=O)[C@@H]1COC[C@H]2CN(C(=O)c3ccc(C)c(F)c3)C[C@H]21`, the “Percent Effect” value is reported as 1.789%. For `COc1ccc(CN2CCC(c3cc(O)nc(C)n3)C2)c(OC)c1.O=C(O)CC(O)(CC(=O)O)C(=O)O` (stereo unspecified), the “Percent Effect” value was 122.8%. In the case of `Cc1cc(NC2CCN(Cc3ccccn3)CC2)n2nc(C)c(C)c2n1`, the “Percent Effect” value is reported as 3.019%. With `CCn1nc(C)cc1C(=O)NCc1nc(C)cc(C)n1` the “Percent Effect” value was -9.292%. For `Cc1ccccc1Oc1ncccc1CNS(=O)(=O)N(C)C`, the “Percent Effect” value was -17.53%. For `CC(=O)N1CCCCC1c1cc(C(=O)N2CCOCC2)[nH]n1` (stereo unspecified), the “Percent Effect” value was -8.904%. In the case of `Cn1nc2c(cc1=O)CN(CC(=O)Nc1nncs1)CC2`, the “Percent Effect” value is reported as -9.972%. For `Cc1cccc(NC(=O)N(CCC(F)(F)F)C[C@H](O)CO)c1`, the “Percent Effect” value was -5.672%. `Cc1nnc(C[C@@H]2COC[C@H]3CN(C(=O)C4=CCCC4)C[C@@H]23)o1` was tested, and the “Percent Effect” value was -9.93%. For `O=C(c1cnccn1)N1C[C@@H]2OCC(=O)N(CC3CCCCC3)[C@@H]2C1`, the “Percent Effect” value was -4.007%. `COc1cccc(N2CCC(CNC(=O)CN3CSCC3=O)C2)c1` (stereo unspecified) was tested, and the “Percent Effect” value was -9.493%. In the case of `CCN1CCN(CC(O)c2ccc(OC(F)(F)F)cc2)CC1` (stereo unspecified), the “Percent Effect” value is reported as 1.039%. With `O=C1NC2(CCN(C(=O)Cc3ccsc3)CC2)CC1c1ccncc1` (stereo unspecified) the “Percent Effect” value was -1.55%. For `Cc1ccc(CCNC(=O)NCc2cccc(OC(F)F)c2)cn1`, the “Percent Effect” value was -2.718%. For `COc1cccc(N2CCN(CC[C@H](O)c3ccccc3)CC2=O)c1`, the “Percent Effect” value was -29.06%. For `COc1cccc(CC(=O)N2CC[C@H]3[C@@H]2CCC(=O)N3C)c1`, the “Percent Effect” value was -18.88%. In the case of `CCN(CC)C(=O)NC(C)c1ccc(Oc2cccnc2)c(F)c1` (stereo unspecified), the “Percent Effect” value is reported as 111%. For `CN(C)C1(CNC(=O)Cc2ccc(F)cc2)CCOCC1`, the “Percent Effect” value was -8.041%. `COCCCC1(CO)CCCN(CCS(C)(=O)=O)C1` (stereo unspecified) was tested, and the “Percent Effect” value was -5.665%.
